Screening results from PubChem.
miR122 inh: miR-122 sensor activation. 340,000 compounds, 0.14% hits. activation, % at 12.5 µM. AID 623901. Huh7 psiCHECK-miR122 Renilla luciferase sensor, 48 h;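 active = mean activation of 30% or more, with every replicate also reaching 30%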;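 also: 0% = median of neutral control wells and 100% = median of positive control wells; higher luciferase signal means stronger suppression of miR-122 activity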
An asterisk follows results filed as active. The full list was thinned out, with hits kept by preference.

SMILES	miR122 inh
C[C@H](CO)N1C[C@H](C)[C@@H](CN(C)C(=O)Nc2cc(F)ccc2F)Oc2cc(-c3ccc(C#N)cc3)ccc2S1(=O)=O	-44
Cc1ccc(S(=O)(=O)Nc2ccc3c(c2)C(=O)N([C@@H](C)CO)C[C@H](C)[C@H](CN(C)C(=O)Nc2ccc(F)cc2)OCCCC[C@@H](C)O3)cc1	-94
CN(C)CC(=O)N1CCCCN2[C@@H](CO)[C@@H](c3ccc(/C=C/c4ccccc4)cc3)[C@@H]2C1	32*
C[C@H](CO)N1C[C@H](C)[C@H](CN(C)C(=O)c2ccc(F)cc2)Oc2ncc(C3=CCCCC3)cc2C1=O	3
C[C@H](CO)N1C[C@H](C)[C@H](CN(C)S(=O)(=O)c2cn(C)cn2)Oc2ncc(-c3cccc(C(F)(F)F)c3)cc2C1=O	4
C[C@@H]1CN([C@@H](C)CO)C(=O)Cc2cc(NC(=O)Nc3ccc(C(F)(F)F)cc3)ccc2O[C@H]1CN(C)Cc1ccc(Oc2ccccc2)cc1	35*
C[C@H]1CN([C@@H](C)CO)S(=O)(=O)c2ccc(-c3ccc(F)cc3)cc2O[C@H]1CN(C)C(=O)C1CCOCC1	-7
CCCNC(=O)N(C)C[C@H]1Oc2ncc(C#CCC(C)C)cc2C(=O)N([C@H](C)CO)C[C@@H]1C	-2
CNC[C@H]1Oc2cc(C#Cc3cccc(F)c3)ccc2S(=O)(=O)N([C@H](C)CO)C[C@@H]1C	9
COCC#Cc1cnc2c(c1)C(=O)N([C@@H](C)CO)C[C@H](C)[C@@H](CN(C)C(=O)Cc1cccnc1)O2	5
C[C@@H]1CN([C@@H](C)CO)C(=O)Cc2cc(NC(=O)Nc3ccc(C(F)(F)F)cc3)ccc2O[C@@H]1CN(C)C(=O)Nc1cccc2ccccc12	-265
CC(=O)c1cccc(S(=O)(=O)NCC2CCCCC2)c1	51*
Cc1cc(C)c2c(c1)/C(=C/C(=O)c1ccc(Br)s1)C(=O)N2	43*
C[C@@H]1CN([C@H](C)CO)C(=O)c2cc(-c3cccc(C#N)c3)cnc2O[C@@H]1CN(C)C	-8
CC(=O)N(C)C[C@@H]1Oc2cc(C#CC3CCCCC3)ccc2S(=O)(=O)N([C@H](C)CO)C[C@@H]1C	1
CCC(=O)Nc1cccc(C(=O)/C=C/c2ccccc2)c1	36*
C[C@@H]1CCCCO[C@@H](CN(C)CC2CCCCC2)[C@@H](C)CN([C@H](C)CO)C(=O)c2cc(NC(=O)CCC(F)(F)F)ccc2O1	-104
C[C@H](CO)N1C[C@H](C)[C@@H](CN(C)C(=O)C2CCC2)Oc2ncc(C#CC3CCCC3)cc2C1=O	-9
C[C@H](CO)N1C[C@H](C)[C@H](CN(C)Cc2cncnc2)Oc2cc(C#C[C@@H](C)O)ccc2S1(=O)=O	3
CO[C@H]1CN(C)C(=O)c2cc(NC(=O)Cc3ccccc3)ccc2OC[C@H](C)N(C)C[C@H]1C	-3
CC(C)C(=O)Nc1ccc2c(c1)C(=O)N(C)[C@H]1CC[C@@H](CC(=O)NCC3CC3)O[C@@H]1CO2	-92
COc1ccc(C#Cc2cnc3c(c2)C(=O)N([C@H](C)CO)C[C@H](C)[C@H](CN(C)CC2CCCC2)O3)cc1	12
C[C@H]1CN([C@@H](C)CO)C(=O)c2cc(C#CCc3ccccc3)cnc2O[C@@H]1CN(C)Cc1cccc(C(=O)O)c1	0
CO[C@H]1CN(C)C(=O)c2cc(NC(=O)c3ccc(F)cc3)ccc2OC[C@@H](C)N(C)C[C@@H]1C	-1
C[C@@H]1CN([C@H](C)CO)C(=O)c2cc(-c3ccccc3F)cnc2O[C@H]1CN(C)C(=O)C1CCCCC1	13
SMILES	miR122 inh
C[C@@H]1CN([C@@H](C)CO)C(=O)c2cc(-c3ccc(C#N)cc3)cnc2O[C@@H]1CN(C)CC1CCOCC1	7
COC(=O)c1cc(=O)n2c(-c3ccc(OC)cc3)csc2n1	38*
C[C@@H](O)C#Cc1ccc2c(c1)O[C@H](CN(C)Cc1cncnc1)[C@@H](C)CN([C@@H](C)CO)S2(=O)=O	0
COC(=O)C1=C(C)N=C2SC(C#N)=C(N)N2C1c1cc(OC)c(OC)c(OC)c1 (stereo unspecified)	38*
CC(C)CC#Cc1ccc2c(c1)O[C@H](CN(C)C(=O)NC1CCCC1)[C@@H](C)CN([C@@H](C)CO)S2(=O)=O	-30
C/C=C/c1ccc([C@H]2[C@@H](CO)N(c3nc(CC)cs3)[C@H]2CNC(C)C)cc1	-92
C[C@@H]1CN([C@H](C)CO)S(=O)(=O)c2ccc(C#CC3CC3)cc2O[C@@H]1CN(C)C(=O)c1cccc(F)c1	44*
COc1ccc(S(=O)(=O)N(C)C[C@H]2Oc3cc(-c4ccccc4OC)ccc3S(=O)(=O)N([C@H](C)CO)C[C@H]2C)cc1	-19
C[C@@H]1CN([C@@H](C)CO)S(=O)(=O)c2ccc(/C=C/c3ccccc3)cc2O[C@H]1CN(C)C(=O)Nc1cccc(F)c1	-9
O=C(COc1ccc(/C=N/NS(=O)(=O)c2ccccc2)cc1)Nc1ccc(F)cc1	36*
C/C=C/c1cnc2c(c1)C(=O)N([C@@H](C)CO)C[C@H](C)[C@H](CN(C)C(=O)c1cccnc1)O2	3
C[C@@H]1CN([C@H](C)CO)C(=O)c2cc(C#Cc3ccccn3)cnc2O[C@@H]1CN(C)C(=O)c1cnccn1	5
CCCNC(=O)N1C[C@@H]2[C@H](c3ccccc31)[C@@H](CO)N2C(=O)C1CCOCC1	39*
COc1ccc(S(=O)(=O)Nc2cccc3c2O[C@@H](CN(C)Cc2ccc(C(F)(F)F)cc2)[C@H](C)CN([C@H](C)CO)C3=O)cc1	-102
CCCNC(=O)N1[C@@H]2CN(C(=O)c3ccccc3)c3ccccc3[C@@H]2[C@@H]1CO	36*
CCCNC(=O)N(C)C[C@H]1Oc2ncc(/C=C/c3ccccc3)cc2C(=O)N([C@H](C)CO)C[C@H]1C	-37
COc1cccc(C(=O)Nc2ccc3c(c2)C(=O)N(C)[C@@H]2CC[C@@H](CC(=O)NCc4ccc(F)cc4)O[C@@H]2CO3)c1	37*
C[C@H]1CN([C@@H](C)CO)C(=O)c2cc(-c3cccnc3)cnc2O[C@@H]1CN(C)S(C)(=O)=O	-18
C/C=C/c1ccc2c(c1)O[C@@H](CN(C)C(=O)c1ccc3c(c1)OCO3)[C@H](C)CN([C@@H](C)CO)S2(=O)=O	-31
CC(C)CC#Cc1cnc2c(c1)C(=O)N([C@H](C)CO)C[C@H](C)[C@H](CN(C)C(=O)NC1CCCC1)O2	6
CCOc1ccc(S(=O)(=O)Nc2cccc(Cl)c2)cc1	-90
CC(C)CC#Cc1cnc2c(c1)C(=O)N([C@@H](C)CO)C[C@H](C)[C@@H](CN(C)CC1CCOCC1)O2	2
COCC#Cc1ccc2c(c1)O[C@H](CN(C)C(=O)COC)[C@@H](C)CN([C@H](C)CO)S2(=O)=O	1
C[C@H](O)C#Cc1cnc2c(c1)C(=O)N([C@@H](C)CO)C[C@H](C)[C@H](CN(C)C(=O)CN(C)C)O2	-4
COc1cccc(NC(=O)N(C)C[C@H]2Oc3ncc(C#Cc4ccccc4)cc3C(=O)N([C@@H](C)CO)C[C@@H]2C)c1	-3
Cc1ccc(CN2CCSc3ccc(C(=O)NCc4ccco4)cc32)cc1	-100
